# Source: PubChem BioAssay (EPA / NIEHS)
# Several values for one entry are separate records, joined by “and”; a condition that tells them apart may be missing. Identical values can stand only once. Records with an inconclusive call do not appear. Some compounds were tested as several samples or in several runs, with calls that do not always agree. Activity calls are given as the source filed them. The calls were made as follows, unless noted: active = hit-call score of the fitted dose curve at least 0.9, where 1 is the maximum; inactive = score below 0.9.
# What was measured:
# [1] = CCTE_Mundy_HCI_Cortical_Synap_Neur_Matur_NeuriteSpotCountPerNeuriteLength: CCTE's Synaptogenesis and Neurite Maturation Assay in rat cortical cells for Neurite Spot Count per Neurite Length, Mundy Lab (AID 2284210)
# Method in brief: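 Neurite-associated synapse density (synaptophysin puncta per unit neurite length) is measured by fluorescence high-content imaging in rat cortical cultures treated from DIV 7 and fixed at DIV 12, with DMSO as negative control.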
# [2] = CCTE_Mundy_HCI_Cortical_Synap_Neur_Matur_BPCount: CCTE's Synaptogenesis and Neurite Maturation Assay in rat cortical cells for Branch Point Count, Mundy Lab (AID 2284211)
# Method in brief: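 HCI read-out of branch points from MAP2/synaptophysin/Hoechst immunofluorescence; rat cortical cultures, AraC DIV 5, dosing DIV 7, fixed DIV 12; fit in positive direction vs DMSO baseline.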
# [3] = CCTE_Mundy_HCI_Cortical_NOG_NeuriteCount: CCTE's Neurite Outgrowth Assay in rat cortical cells for Neurite Count, Mundy Lab (AID 2284212);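 also: cells fixed about two days after chemical exposure began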
# Method in brief: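 Rat cortical primary cells; compound added 2 h post-plating, 1/10 dilution of working solution. Anti-betaIII-tubulin/AF488 ICC; ArrayScan neurite count vs DMSO.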
# [4] = CCTE_Mundy_HCI_Cortical_NOG_NeuriteLength: CCTE's Neurite Outgrowth Assay in rat cortical cells for Neurite Length, Mundy Lab (AID 2284213)
# Method in brief: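 First, rat primary cortical cells were plated and, 2 h later, given test chemical as a 1/10 dilution. Finally, βIII-tubulin immunostaining enabled automated imaging of neurite length.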
# [5] = CCTE_Mundy_HCI_Cortical_Synap_Neur_Matur_NeuriteLength: CCTE's Synaptogenesis and Neurite Maturation Assay in rat cortical cells for Neurite Length, Mundy Lab (AID 2284214)
# Method in brief: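 Cultures of rat primary cortical cells received chemical at DIV 7 and were fixed at DIV 12, after glial arrest with AraC at DIV 5. Neurite length was measured by automated imaging of MAP2 immunofluorescence.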
# [6] = CCTE_Mundy_HCI_Cortical_Synap_Neur_Matur_NeuriteSpotCountPerNeuron: CCTE's Synaptogenesis and Neurite Maturation Assay in rat cortical cells for Neurite Spot Count per Neuron Count, Mundy Lab (AID 2284215)
# Method in brief: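 Synapse density is scored as synaptophysin spots along neurites per neuron in fixed rat cortical neurons, measured at DIV 12 after chemical dosing at DIV 7. DMSO is the negative control and activity baseline.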
# [7] = TAMU_PeakParms_SingleDonor1434_Chronotropy: Texas A&M University (TAMU) 1.5-hr Human Induced Pluripotent Stem Cell (iPSC)-derived Cardiomyocytes Calcium (Ca+2) Flux Assay for Cardiotoxicity: Chronotropy (changes in peak frequency) (AID 2284217); conditions: actives raise or lower the signal
# Method in brief: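 Beat rate, as mean Ca2+-flux peak frequency, was read from donor 1434 iPSC cardiomyocytes 90 min after exposure to 0.2–100 uM test chemical (0.5% DMSO). Wells that stopped beating were excluded; EC05 from bidirectional DMSO-referenced fitting.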
# [8] = CCTE_Mundy_HCI_Cortical_Synap_Neur_Matur_SynapseCount: CCTE's Synaptogenesis and Neurite Maturation Assay in rat cortical cells for Synapse Count, Mundy Lab (AID 2284218)
# Method in brief: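 Cells were plated, allowed 2 hr to attach, treated with AraC at DIV 5, then exposed to chemicals from DIV 7 until DIV 12. After fixation and MAP2/synaptophysin immunolabelling, synapses per neuron were quantified by automated imaging against DMSO.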
# [9] = CCTE_Mundy_HCI_hN2_NOG_NeuriteCount: CCTE's Neurite Outgrowth Assay in human hN2 cells for Neurite Count, Mundy Lab (AID 2284219; active = hit-call score of the fitted dose curve at least 0.9, where 1 is the maximum)
# Method in brief: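 In this morphology assay, hNP1-derived neurons received test chemical 2 h post-plating and were fixed two days later in warm paraformaldehyde/sucrose containing Hoechst 33342. Neurites, labelled by rabbit anti-βIII-tubulin (1:800) and Alexa Fluor-488 (1:500), were counted automatically.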
# [10] = CCTE_Mundy_HCI_hN2_NOG_NeuriteLength: CCTE's Neurite Outgrowth Assay in human hN2 cells for Neurite Length, Mundy Lab (AID 2284220; active = hit-call score of the fitted dose curve at least 0.9, where 1 is the maximum)
# Method in brief: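 Using βIII-tubulin immunofluorescence and Hoechst nuclear counterstain, this component quantifies neurite length in hNP1-derived neurons.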
# [11] = CCTE_Mundy_HCI_hN2_NOG_NeuronCount: CCTE's Neurite Outgrowth Assay in human hN2 cells for Neuron Count, Mundy Lab (AID 2284221; active = hit-call score of the fitted dose curve at least 0.9, where 1 is the maximum)
# Method in brief: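 Read-out is the number of betaIII-tubulin-positive neurons imaged by automated high-content analysis, with DMSO as negative control.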
# [12] = CCTE_Mundy_HCI_Cortical_Synap_Neur_Matur_NeuriteCount: CCTE's Synaptogenesis and Neurite Maturation Assay in rat cortical cells for Neurite Count, Mundy Lab (AID 2284222);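 also: exposure from day 7 to day 12 in vitro with readout at day 12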
# Method in brief: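 Rat cortical neurons, 96-well; AraC DIV 5; chemical + media change DIV 7; end DIV 12. Fix PFA/Hoechst, anti-MAP2 + anti-synaptophysin IF. HCI neurite count vs DMSO baseline.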
# [13] = CCTE_Mundy_HCI_Cortical_Synap_Neur_Matur_CellBodySpotCount: CCTE's Synaptogenesis and Neurite Maturation Assay in rat cortical cells for Cell Body Spot Count, Mundy Lab (AID 2284223)
# Method in brief: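 Synapse number at neuronal cell bodies was quantified as synaptophysin puncta per neuron in rat cortical cultures exposed from DIV 7 to DIV 12. Values were normalised to DMSO.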
# [14] = BSK_BT_PBMCCytotoxicity: PBMC Cytotoxicity Assessment in the BioMAP Diversity Plus: BT Assay (AID 2284225); conditions: primary human B cells with PBMC;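 also: PBMC viability measured by Alamar Blue dye reduction fluorescence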
# Method in brief: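 Viability by Alamar Blue reduction (6 h, ex/em 546/580 nm) after 90 h culture of SEB/TSST-1-activated PBMC (20 ng/mL each) given compound 1 h before activation. DMSO served as baseline for curve fitting.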
# [15] = read-out: Secreted IgG (sIgG), gene 3500; test: BSK_BT_sIgG: BioMAP Diversity Plus: BT Assay for Secreted IgG (sIgG) Biomarker Activity (AID 2284226); conditions: primary human B cells with PBMC
# Method in brief: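 Cells (B cells with peripheral blood mononuclear cells) are dosed, cultured 24 h, then supernatant IgG is measured by ELISA. DMSO serves as negative control; curves are fitted for signal increase.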
# [16] = BSK_BT_Bcell_Proliferation: Viability Assessment in the BioMAP Diversity Plus: BT Assay for B cell Proliferation (AID 2284227); conditions: primary human B cells with PBMC
# Method in brief: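 Human B cell/PBMC co-culture; test chemical added; 72 h; TCA fix (10%), 0.1% SRB stain, A560 for total protein as a proliferation read-out; positive-direction fit vs DMSO baseline.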
# [17] = read-out: Interleukin 6 (IL6), IL6 (gene 3569); test: BSK_BT_xIL6: BioMAP Diversity Plus: BT Assay for Interleukin 6 (IL6) Biomarker Activity (AID 2284228); conditions: primary human B cells with PBMC
# Method in brief: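 Chemical added to human B cell/PBMC co-culture → 24 h → supernatant IL-6 by Luminex xMAP → fit vs DMSO baseline, upward direction.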
# [18] = CCTE_Mundy_HCI_hNP1_Pro_ResponderAvgInten: CCTE's Proliferation Assay in human neuroprogenitor cells, Mundy Lab (AID 2284224; active = hit-call score of the fitted dose curve at least 0.9, where 1 is the maximum;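 also: human neural progenitor cells hNP1 derived from WA09 embryonic stem cells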)
# Method in brief: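 Human neuroprogenitors (hNP1, WA09 lineage) receive test chemical after 40 to 44 hours of attachment. A four-hour BrdU pulse begins twenty hours later, followed by fixation and high content imaging; signal is referenced to DMSO controls.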
smiles,measurement,setting,value
CCC1(c2ccccc2)C(=O)N=C(O)NC1=O (stereo unspecified),outcome,[1],inactive
same,outcome,[2],inactive
same,outcome,[3],inactive
same,outcome,[4],inactive
same,outcome,[5],inactive
same,outcome,[6],inactive
same,AC50,[7],29.7 µM (active)
same,outcome,[8],inactive
same,outcome,[9],inactive
same,outcome,[10],inactive
same,outcome,[11],inactive
same,outcome,[12],inactive
same,outcome,[13],inactive
c1cc2c3c(cccc3c1)CC2,AC50,[7],32.2 µM (active)
CCOP(=S)(OCC)SCSc1ccc(Cl)cc1,outcome,[14],inactive
same,AC50,[15],20 µM (active)
same,outcome,[16],inactive
same,outcome,[17],inactive
N#Cc1cc([N+](=O)[O-])ccc1N,outcome,[14],inactive
same,outcome,[15],inactive
same,outcome,[16],inactive
same,outcome,[17],inactive
O=P1(N(CCCl)CCCl)NCCCO1 (stereo unspecified),outcome,[1],inactive
same,outcome,[2],inactive
same,outcome,[3],inactive
same,outcome,[4],inactive
same,outcome,[5],inactive
same,outcome,[6],inactive
same,outcome,[8],inactive
same,outcome,[9],inactive
same,outcome,[10],inactive
same,outcome,[12],inactive
same,outcome,[13],inactive
C=CC(=O)OCC(F)(F)C(F)F,outcome,[18],inactive
same,AC50,[14],30 µM (active) and 23.6 µM (active)
same,AC50,[15],43 µM (active) and 48.8 µM (active)
same,AC50,[16],22.3 µM (active) and 36.2 µM (active)
same,AC50,[17],34.1 µM (active) and 31.7 µM (active)
ClC(Cl)=C(c1ccc(Cl)cc1)c1ccccc1Cl,AC50,[14],37.2 µM (active)
same,AC50,[15],29.6 µM (active)
same,AC50,[16],34.4 µM (active)
same,AC50,[17],30 µM (active)
CCOP(=S)(NC(C)C)Oc1ccccc1C(=O)OC(C)C (stereo unspecified),outcome,[14],inactive
same,AC50,[15],14.2 µM (active)
same,outcome,[16],inactive
same,AC50,[17],14.3 µM (active)
O=S(=O)(F)C(F)(F)C(F)(F)C(F)(F)C(F)(F)C(F)(F)C(F)(F)C(F)(F)C(F)(F)F,outcome,[14],inactive
same,outcome,[15],inactive
same,outcome,[16],inactive
same,outcome,[17],inactive
NC(=O)C(F)(F)C(F)(F)F,outcome,[14],inactive
same,outcome,[15],inactive
same,outcome,[16],inactive
same,outcome,[17],inactive
OCC(F)(F)OC(F)(F)C(F)(F)OC(F)(F)C(F)(F)OC(F)(F)F,AC50,[14],30.7 µM (active) and 43.3 µM (active)
same,AC50,[15],50.4 µM (active) and 44.2 µM (active)
same,AC50,[16],22.6 µM (active) and 52.7 µM (active)
same,AC50,[17],46.6 µM (active) and 45.2 µM (active)
COP(N)(=S)OC,outcome,[14],inactive
same,outcome,[15],inactive
same,outcome,[16],inactive
same,outcome,[17],inactive
CC(Cl)CN(C)C (stereo unspecified),outcome,[14],inactive
same,outcome,[15],inactive
same,outcome,[16],inactive
same,outcome,[17],inactive
CCCCC(CC)COC(=O)c1c(Br)c(Br)c(Br)c(Br)c1C(=O)OCC(CC)CCCC (stereo unspecified),outcome,[14],inactive
same,outcome,[15],inactive
same,outcome,[16],inactive
same,outcome,[17],inactive
O=c1ssc(Cl)c1Cl,AC50,[14],6.76 µM (active)
same,AC50,[15],3.62 µM (active)
same,AC50,[16],6.31 µM (active)
same,AC50,[17],6.42 µM (active)
O=C(O)C(F)(F)OC(F)(F)C(F)(F)OC(F)(F)C(=O)O,outcome,[14],inactive
same,outcome,[15],inactive
same,outcome,[16],inactive
same,outcome,[17],inactive
COP(=O)(O)OC,outcome,[14],inactive
same,outcome,[15],inactive
same,outcome,[16],inactive
same,outcome,[17],inactive
O=C(O)C=CC(F)(C(F)(F)F)C(F)(F)F,outcome,[14],inactive
same,outcome,[15],inactive
same,outcome,[16],inactive
same,outcome,[17],inactive
O=P(OCC(Br)CBr)(OCC(Br)CBr)OCC(Br)CBr (stereo unspecified),outcome,[14],inactive
same,AC50,[15],16.9 µM (active)
same,AC50,[16],23.9 µM (active)
same,AC50,[17],17.4 µM (active)
OCC(F)(F)OC(F)(F)C(F)(F)OC(F)(F)CO,outcome,[14],inactive
same,outcome,[15],inactive
same,outcome,[16],inactive
same,outcome,[17],inactive
Cc1ccc2c(c1N)C(=O)c1ccccc1C2=O,outcome,[14],inactive
same,outcome,[15],inactive
same,outcome,[16],inactive
same,AC50,[17],0.144 µM (active)
C=CC(=O)OCC(CC)(COC(=O)C=C)COC(=O)C=C,AC50,[14],2.98 µM (active)
same,AC50,[15],0.516 µM (active)
same,AC50,[16],2.36 µM (active)
same,AC50,[17],1.46 µM (active)
CCOP(=S)(OCC)SCS(=O)(=O)CC,outcome,[14],inactive
same,outcome,[15],inactive
same,outcome,[16],inactive
same,outcome,[17],inactive
CC(O)C(F)(F)C(F)(F)F (stereo unspecified),outcome,[14],inactive
same,outcome,[15],inactive
same,outcome,[16],inactive
same,outcome,[17],inactive
c1ccc2c(c1)sc1ccccc12,outcome,[14],inactive
same,outcome,[15],inactive
same,outcome,[16],inactive
same,outcome,[17],inactive
CCOP(=S)(OCC)SCn1nnc2ccccc2c1=O,outcome,[14],inactive
same,AC50,[15],20 µM (active)
same,outcome,[16],inactive
same,outcome,[17],inactive
O=C(O)C(F)(F)C(F)(F)C(=O)O,outcome,[14],inactive
same,outcome,[15],inactive
same,outcome,[16],inactive
same,outcome,[17],inactive
N#Cc1c(-c2ccc(Cl)cc2)[nH]c(C(F)(F)F)c1Br,AC50,[14],2.33 µM (active)
same,AC50,[15],0.309 µM (active)
same,AC50,[16],2.37 µM (active)
same,AC50,[17],0.556 µM (active)
OCC(F)(F)OC(F)(F)C(F)(F)OC(F)(F)C(F)(F)OC(F)(F)CO,outcome,[14],inactive
same,AC50,[15],30 µM (active)
same,outcome,[16],inactive
same,AC50,[17],38.4 µM (active)
same,outcome,[17],inactive
